A short description of assay [1]: qHTS assay to identify small molecule antagonists of the glucocorticoid receptor (GR) signaling pathway - cell viability counter screen (AID 720693; note: nearly all actives have a fitted effect of over 55% in size; note: potency is the fitted concentration of half-maximal effect). (In qHTS, concentration-response curves come from the screen itself.)
Assay [2] can be described thus: qHTS assay for identifying genotoxic compounds that show differential cytotoxicity against isogenic chicken DT40 cell lines with known DNA damage response pathways - wild type cell line (AID 743012). Note: nearly all actives have a fitted effect of over 60% in size. Note: potency is the fitted concentration of half-maximal effect. In outline:
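Viability of DNA repair-proficient chicken DT40 cells was assessed by CellTiter-Glo luminescence following 40 h compound exposure at 37 C/5% CO2.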

A short description of assay [3]: qHTS assay for identifying genotoxic compounds that show differential cytotoxicity against isogenic chicken DT40 cell lines with known DNA damage response pathways - Rev3 mutant cell line (AID 743014). Note: nearly all actives have a fitted effect of over 55% in size. Note: potency is the fitted concentration of half-maximal effect.
A short description of assay [4]: qHTS assay for identifying genotoxic compounds that show differential cytotoxicity against isogenic chicken DT40 cell lines with known DNA damage response pathways - Rad54/Ku70 mutant cell line (AID 743015). Note: nearly all actives have a fitted effect of over 60% in size. Note: potency is the fitted concentration of half-maximal effect.
A short description of assay [5]: qHTS assay to identify small molecule antagonists of the androgen receptor (AR) signaling pathway - cell viability counter screen (AID 743033; note: nearly all actives have a fitted effect of over 45% in size; note: potency is the fitted concentration of half-maximal effect).
For assay [6], the target named is Androgen receptor (Homo sapiens) (UniProt P10275). The assay is described as follows: qHTS assay to identify small molecule antagonists of the androgen receptor (AR) signaling pathway (AID 743035; active = well fitted inhibition curve with a large enough effect in the signal ratio in the repeat runs, not every such curve was filed as active; the % refers to the signal ratio). The method in brief:
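Reporter HEK293 cells were exposed to compounds and R1881 overnight (16 h, 37C); beta-lactamase activity was then quantified by FRET fluorescence.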

Assay [7] shares this target. The assay is described as follows: qHTS assay to identify small molecule agonists of the androgen receptor (AR) signaling pathway (AID 743036; active = well fitted activation curve with a large enough effect in the signal ratio in the repeat runs, with a control signal flat, not every such curve was filed as active; the % refers to the signal ratio; note: potency is the fitted concentration of half-maximal effect). In outline: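 Fluorescence from a beta-lactamase FRET substrate served as read-out in AR-UAS-bla GripTite HEK293 cells. Cells were treated with DMSO-dissolved compounds for 16 h at 37C, then with LiveBLAzer B/G substrate for 2 h at room temperature.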

Assay [8] has the same target. Nature of the assay: qHTS assay to identify small molecule agonists of the androgen receptor (AR) signaling pathway using the MDA cell line (AID 743040; note: nearly all actives have a fitted effect of over 20% in size). In outline: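 Cell-based luciferase reporter: MDA-kb2, MMTV promoter (AR + GR response elements). 16 h compound exposure at 37C; ONE-Glo, 30 min RT, luminescence.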
Assay [9] can be described thus: qHTS assay to identify small molecule antagonists of the androgen receptor (AR) signaling pathway using the MDA cell line - cell viability counter screen (AID 743041; note: nearly all actives have a fitted effect of over 45% in size; note: potency is the fitted concentration of half-maximal effect). The method in brief: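 In this qHTS counter assay, fluorescence intensity after CellTiter-Fluor addition indicated viability of MDA-kb2 AR-luc cells given compounds and R1881 for 16 h at 37C.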
Assay [10] deals with Androgen receptor (Homo sapiens) (UniProt P10275). Nature of the assay: qHTS assay to identify small molecule antagonists of the androgen receptor (AR) signaling pathway using the MDA cell line (AID 743042; note: nearly all actives have a fitted effect of over 55% in size). In outline: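 MDA-kb2 cells (human breast carcinoma, stably carrying an MMTV-luciferase reporter responsive to AR and GR) were plated at 3,000 cells/well and preincubated 5 hr at 37C, then given compound plus R1881 agonist for 16 h. ONE-Glo luminescence was read.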
Sequence of Androgen receptor (Homo sapiens) (P10275 whole entry, looked up): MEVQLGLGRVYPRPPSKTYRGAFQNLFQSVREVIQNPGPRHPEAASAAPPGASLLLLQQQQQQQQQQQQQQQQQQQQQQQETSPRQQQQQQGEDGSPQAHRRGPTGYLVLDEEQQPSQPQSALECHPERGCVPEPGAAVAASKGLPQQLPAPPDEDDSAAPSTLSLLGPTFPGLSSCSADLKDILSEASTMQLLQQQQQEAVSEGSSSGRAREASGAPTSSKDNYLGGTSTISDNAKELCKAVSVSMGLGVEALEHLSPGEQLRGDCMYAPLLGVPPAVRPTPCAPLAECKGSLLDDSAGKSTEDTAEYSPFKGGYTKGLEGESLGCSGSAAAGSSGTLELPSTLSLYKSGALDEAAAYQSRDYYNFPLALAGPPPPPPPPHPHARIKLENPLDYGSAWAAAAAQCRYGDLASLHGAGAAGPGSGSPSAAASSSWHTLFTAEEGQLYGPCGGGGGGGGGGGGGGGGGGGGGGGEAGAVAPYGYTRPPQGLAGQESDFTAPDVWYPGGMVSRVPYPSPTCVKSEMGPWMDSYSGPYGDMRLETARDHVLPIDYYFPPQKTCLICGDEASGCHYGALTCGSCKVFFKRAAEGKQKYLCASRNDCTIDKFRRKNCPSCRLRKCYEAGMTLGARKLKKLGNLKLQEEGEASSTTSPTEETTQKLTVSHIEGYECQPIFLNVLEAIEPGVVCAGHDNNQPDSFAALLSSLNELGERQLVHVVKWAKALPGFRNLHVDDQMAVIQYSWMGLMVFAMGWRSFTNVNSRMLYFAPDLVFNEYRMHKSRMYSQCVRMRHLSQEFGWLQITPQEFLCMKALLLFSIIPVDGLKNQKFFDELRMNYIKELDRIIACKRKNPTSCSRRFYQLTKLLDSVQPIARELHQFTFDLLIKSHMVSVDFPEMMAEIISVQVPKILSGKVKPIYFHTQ

Molecules are shown by their SMILES. Where “and” joins values, the source holds several entries; their conditions need not be identical. Equal entries are not always repeated. Inconclusive results are not listed. More than one record can exist for a structure, and the calls need not agree. Calls of active or inactive are those of the source. Unless noted, calls come from the whole dose curve; as a rule, active = well fitted curve in the direction sought with a large enough effect in the repeat runs; inconclusive = weak or mixed curves; inactive = no such curve, though single readings can be large; an effect the other way counts as inactive or inconclusive.

Turning to `CC(=O)OCC=C(C)C`, the Potency result in assay [1], in assay [2], in assay [3], in assay [4], in [5] and in assay [6] was “inactive” throughout. The Potency result in assay [7], in [9] and in [10] was “inactive” each time. The result in [8] was inactive.

Turning to `c1ccsc1`, the Potency entry in assay [1], in assay [2], in [3], in [4], in assay [5] and in [6] was “inactive” throughout. Moreover, the Potency result in assay [9] and in [10] was “inactive” each time. Also, in [7], the Potency was 5.9 µM (active).

In the case of `COc1cc2nc(N3CCN(C(=O)c4ccco4)CC3)nc(N)c2cc1OC`, the Potency entry in assay [1] is “inactive”. Further, the Potency in assay [2] is 10.6 µM (active); in assay [3], 13.3 µM (active); in [4] it was 13.3 µM (active).

On to `NC(=O)c1cccc([N+](=O)[O-])c1`, for which the Potency entry in assay [1], in assay [2], in assay [3], in assay [4], in assay [5] and in assay [6] was “inactive” throughout. In addition, in [10], the Potency entry is “inactive”. For the same compound, in assay [8], the outcome was inactive.

As for `CCCCCCCC`, the Potency entry in [1], in assay [2], in assay [3], in assay [4] and in assay [5] was “inactive” throughout.

As for `CCc1cccc(CC)c1NC(=O)CN(CC(=O)O)CC(=O)O`, the Potency result in [1], in assay [2], in [3], in assay [4] and in [5] was “inactive” each time.

On to `C/C=C/C=C/COC(=O)C(C)C`, for which the Potency entry in assay [1] and in [5] was “inactive” throughout. The values for the Potency in assay [2], in [3] and in assay [4] were 13.7 µM (active), 13.7 µM (active) and 17.2 µM (active), respectively.

Regarding `CCc1ccc(Br)cc1`, the Potency entry in assay [1], in [2], in assay [3], in assay [4] and in [5] was “inactive” in each case.

With `NC(=S)NC(N)=S`, the Potency result in assay [1], in [5], in assay [6], in [7], in assay [9] and in [10] was “inactive” each time. Further, the results for the Potency in [2], in assay [3] and in assay [4] were 61.1 µM (active), 61.1 µM (active) and 68.6 µM (active), respectively. Moreover, the compound was classed as inactive in assay [8].

As for `CCCCCCOC(=O)C(C)CC` (configuration not stated), the Potency result in assay [1], in assay [2], in assay [3], in assay [4], in assay [5] and in assay [6] was “inactive” throughout. In addition, the Potency entry in assay [7], in [9] and in [10] was “inactive” in each case. Also, the result in [8] was inactive.

Turning to `CCCC1CCC(=O)CC1`, the Potency result in assay [1], in [2], in [3], in assay [4], in assay [5] and in assay [9] was “inactive” in each case.

Consider `COC(=O)c1ccccc1C`, for which the Potency result in [1], in assay [2], in assay [3], in assay [4], in assay [5] and in assay [9] was “inactive” each time.

`O=C(O)c1cc(N=Nc2ccc([N+](=O)[O-])cc2)ccc1O`: the results for the Potency in [1] and in assay [9] were 21.5 µM (active) and 47.7 µM (active), respectively. Also, the Potency result in [2], in assay [3], in assay [4] and in assay [5] was “inactive” throughout.

As for `CC(=O)[C@H]1CC[C@H]2[C@@H]3CCC4=CC(=O)CC[C@]4(C)[C@H]3CC[C@]12C`, the Potency is 3.87 µM (active) in [1]; 6.68 µM (active) and 13.6 µM (active) and 7.7 µM (active) in assay [2]; 9.44 µM (active) and 6.82 µM (active) and 6.86 µM (active) in [3]; 9.44 µM (active) and 12.1 µM (active) and 12.2 µM (active) in assay [4]; “inactive and 43.6 µM (active)” in assay [5]. Also, the Potency result in assay [9] was “inactive”.

On to `CC(C)(C)c1ccc(C(O)CCCN2CCC(C(O)(c3ccccc3)c3ccccc3)CC2)cc1` (configuration not stated), for which the Potency result in assay [1], in [5] and in assay [9] was “inactive” each time. Moreover, the Potency in assay [2] is 4.22 µM (active) and 3.76 µM (active); in assay [3] it was “inactive and 9.44 µM (active)”; in [4] it was 9.44 µM (active).

For `O=[N+]([O-])c1cccc(C(F)(F)F)c1`, the Potency entry in [1], in assay [2], in [3], in assay [4], in assay [5] and in assay [9] was “inactive” throughout.

`CCC(=O)OC(=O)CC`: the Potency result in assay [1], in [2], in [3], in assay [4], in assay [5] and in assay [9] was “inactive” each time.

For the compound `O=C(O)[C@H](O)[C@@H](O)[C@H](O[C@@H]1O[C@H](CO)[C@H](O)[C@H](O)[C@H]1O)[C@H](O)CO`, the Potency result in [1], in [2], in [3], in assay [4], in [5] and in assay [9] was “inactive” in each case.

As for `Clc1ccnc(Cl)n1`, the Potency result in assay [1], in assay [2], in [3], in [4], in [5] and in assay [9] was “inactive” in each case.

Regarding `CCCCCCCCCCOC(=O)c1ccccc1C(=O)OCCCCCCCC`, the Potency result in assay [1], in [2], in assay [3], in [4], in [5] and in assay [7] was “inactive” each time. Besides, the Potency result in assay [9] and in assay [10] was “inactive” each time. Also, in assay [8], the outcome was inactive.

Take `CCCCC/C=C\C/C=C\CCCCCCCC(=O)O`: the Potency entry in assay [1], in [2], in assay [3], in assay [5] and in [9] was “inactive” in each case. For the same compound, the Potency entry in [4] was “inactive and 54.5 µM (active)”.

Regarding `O=C(O)c1ccc2cc(C(=O)O)ccc2c1`, the Potency entry in assay [1], in assay [2], in [3], in assay [4], in assay [5] and in [9] was “inactive” in each case.

As for `COc1cc(C)ccc1O`, the Potency result in assay [1], in assay [2], in [3], in assay [4], in assay [5] and in assay [9] was “inactive” throughout.

With `Cc1c(C)c2c(c(C)c1O)CC[C@@](C)(CCC[C@H](C)CCC[C@H](C)CCCC(C)C)O2`, the Potency entry in assay [1], in assay [2], in assay [3], in assay [4], in assay [5] and in [9] was “inactive” throughout.

For the compound `Nc1cc(Cl)c(O)c(Cl)c1`, the Potency result in assay [1], in assay [5], in assay [9] and in assay [10] was “inactive” each time. For the same compound, the Potency in assay [2] is 10.9 µM (active); in [3], 15.4 µM (active); in assay [4] it was 24.3 µM (active). Also, the outcome in [8] was inactive.

For `Nc1nc2c(ncn2COCCO)c(=O)[nH]1`, the Potency entry in assay [1], in assay [5] and in [9] was “inactive” each time. For the same compound, the Potency in assay [2] was 2.54 µM (active); in assay [3], 2.27 µM (active); in [4] it was 4.52 µM (active).

These data come from PubChem BioAssay (Tox21).
